This is a sample that favours compounds with a hit; in the whole collection about 15% have one here.
ELG1 DNA repair: ELG1-dependent DNA repair inhibition | HEK293T ELG1-luciferase reporter, luminescence, 16 h; DNA damage induced by 5-fluorouridine | Potency, µM (top dose mostly 46.1 µM), inactives show at the highest dose activity change, negative = inhibition, actives largely listed as inhibitors | actives 2.3% (n = 330,000); note: nearly all actives have a fitted effect of over 55% in size
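Cells (2,000 per well) received 5-fluorouridine plus test compound or DMSO and were incubated 16 hr at 37 °C, 5% CO2. Luciferase activity was read by luminescence 30 min after ONE-Glo addition; signal suppression marked inhibition of damage-induced ELG1 function.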
DT40 TDP1 no CPT: qHTS for Inhibitors of human tyrosyl-DNA phosphodiesterase 1 (TDP1): qHTS in cells in absence of CPT | actives 15% (n = 420,000) | Potency, µM (highest dose often 46.2 µM), for inactives: top-dose activity change, negative = growth inhibition, actives largely listed as inhibitors | DT40 Tdp1-/- hTDP1 cells, no CPT, ATP luminescence, 48 h; note: nearly all actives have a fitted effect of over 55% in size
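Chicken DT40 Tdp1-/- cells complemented with human TDP1, screened without camptothecin (DMSO vehicle only), 400 cells/well. Compounds pin-transferred, cells incubated at 37 °C for at least 48 hr. Growth read as ATP-dependent luminescence (CellTiter-Glo, 30 min at RT).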
DT40 TDP1 CPT: growth inhibition of DT40 Tdp1-/-;hTDP1 cells with camptothecin (screen for TDP1 inhibitors); chicken DT40 Tdp1-/-;hTDP1 cells + 20 nM CPT, ATP luminescence, 48 h; Potency, µM (top dose mostly 46.2 µM), inactives show at the top dose activity change, negative = growth inhibition, most hits filed as inhibitors; actives 12% (n = 420,000); AID 686979; note: nearly all actives have a fitted effect of over 55% in size
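Cell growth measured by CellTiter-Glo luminescence after a minimum 48 h, 37 C compound exposure with 20 nM CPT in Tdp1-knockout DT40 cells stably expressing hTDP1, seeded 400/well; qHTS titration format.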
ALOX12 inh: ALOX12 (human) lipoxygenase inhibition; P18054; AID 1671190; Potency, µM (titrated, usually from 108 µM), for the others: at the top dose activity change, negative = inhibition, most hits filed as inhibitors; actives 1.1% (n = 580,000); purified 12hLO, xylenol orange hydroperoxide absorbance
Target sequence (P18054 whole entry, looked up): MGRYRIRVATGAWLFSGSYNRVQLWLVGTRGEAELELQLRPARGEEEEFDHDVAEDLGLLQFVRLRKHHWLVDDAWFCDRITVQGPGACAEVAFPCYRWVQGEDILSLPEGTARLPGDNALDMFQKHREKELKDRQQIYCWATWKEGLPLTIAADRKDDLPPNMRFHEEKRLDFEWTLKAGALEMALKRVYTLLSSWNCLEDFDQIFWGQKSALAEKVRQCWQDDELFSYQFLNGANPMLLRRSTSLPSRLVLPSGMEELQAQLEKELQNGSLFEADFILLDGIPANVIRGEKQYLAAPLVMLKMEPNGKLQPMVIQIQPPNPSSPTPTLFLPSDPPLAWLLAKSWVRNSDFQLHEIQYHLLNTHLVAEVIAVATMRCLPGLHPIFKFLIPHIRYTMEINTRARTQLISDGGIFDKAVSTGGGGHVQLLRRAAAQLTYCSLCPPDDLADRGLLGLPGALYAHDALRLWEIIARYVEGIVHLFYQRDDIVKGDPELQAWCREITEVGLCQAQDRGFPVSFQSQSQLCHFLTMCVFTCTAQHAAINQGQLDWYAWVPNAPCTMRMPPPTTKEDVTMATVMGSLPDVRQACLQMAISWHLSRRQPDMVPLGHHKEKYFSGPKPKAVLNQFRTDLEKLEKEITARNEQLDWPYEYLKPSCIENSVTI
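Hydroperoxide product was detected by ferrous iron/xylenol orange as the 573 to 405 nm absorbance ratio. Arachidonic acid at 40 uM (final) was turned over for 30 min at room temperature by 150 nM human 12hLO, pH 7.0 Hepes buffer, after 15 min compound preincubation.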
RORgamma inh: ROR gamma (mouse) transcription inhibition; P51450; Drosophila S2 Gal4-RORgamma UAS-luciferase reporter, 20 h; Potency, µM (series often up to 53.6 µM), inactives show top-dose activity change, negative = inhibition, usual class: inhibitors; actives 5.4% (n = 310,000); note: nearly all actives have a fitted effect of over 60% in size
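Schneider cells (Drosophila), stable Gal4 DBD–ROR gamma + UAS-luc; 1 hr cmpd preincubation; Cu2+ induction 700 uM final; 20 hr ambient; luminescence.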
VP16 counter: counter-screen for ROR gamma inhibitors: Gal4-VP16 reporter; Drosophila S2 Gal4-VP16 UAS-luciferase, luminescence, 20 h; Potency, µM (top dose mostly 53.6 µM), for inactives: at the highest dose activity, negative = inhibition, actives largely listed as inhibitors; actives 3.5% (n = 310,000); AID 2546;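 note: Gal4-VP16 expression switched on by copper sulfate through the metallothionein promoter; nearly all actives have a fitted effect of over 50% in size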
* marks the source's active call; other numbers are inactive results; [ ] = another dose, or the depositor's remark. Calls come from the whole dose curve; as a rule, active = well fitted curve in the direction sought with a large enough effect; inconclusive = small, poorly fitted or top-dose-only effect, or another doubt; inactive = no such curve, though single readings can be large; an effect the other way counts as inactive or inconclusive. % is set by controls: 0 for no effect and ±100 for the full control effect; potency is the fitted concentration of half-maximal effect.

How did CCOC(=O)[C@H]1[C@H]2COc3ccc(Cl)cc3[C@@H]2N2C(=O)CN(Cc3ccc(Cl)cc3)C(=O)[C@@]12C do in these assays?
ELG1 DNA repair: inconclusive; DT40 TDP1 no CPT: 16µM*; DT40 TDP1 CPT: inconclusive; ALOX12 inh: 3%

What do the screens show for `Cc1cccc(Nc2ncccc2C(=O)NCc2cccs2)c1C`?
ELG1 DNA repair: inconclusive; DT40 TDP1 no CPT: -25%; DT40 TDP1 CPT: -2%; ALOX12 inh: -6%; RORgamma inh: -8%; VP16 counter: 11%

Results for COc1cc2ccccc2cc1C(=O)N/N=C/c1cccnc1 ?
ELG1 DNA repair: -21%; DT40 TDP1 no CPT: inconclusive; DT40 TDP1 CPT: 15µM*; ALOX12 inh: 3%; RORgamma inh: -3%; VP16 counter: 1%

Results for CSC1=N/C(=C\c2ccc(Br)o2)C(=O)S1 ?
ELG1 DNA repair: 3%; DT40 TDP1 no CPT: -1%; DT40 TDP1 CPT: -2%; ALOX12 inh: inconclusive; RORgamma inh: -19%; VP16 counter: -3%

How did O=C(C1CCC1)N1CCCC(Cc2nc(C3CCOCC3)no2)C1 (stereo not given) do in these assays?
ALOX12 inh: 21%

How did CN(C)C(=O)N1CCN(c2cc(Cl)ncn2)C(=O)C1 do in these assays?
ALOX12 inh: -8%[12.5 µM]

What do the screens show for `Cc1ccc2c(c1)nc1n2[C@@H](CNC2CCN(C)CC2)COC1`?
ALOX12 inh: 12%[176 µM]

How did COc1cc(/C=N/Nc2cccc(C)c2)cc(Br)c1O do in these assays?
ELG1 DNA repair: -14%; DT40 TDP1 no CPT: 4%; DT40 TDP1 CPT: 6%; ALOX12 inh: 2.8µM*; RORgamma inh: 1%; VP16 counter: -7%

What do the screens show for `O=C(NCCC1CCCCC1)c1ccc2nccn2c1`?
ALOX12 inh: 48%[176 µM]

Results for C[N+](C)(C)CCSSCC[N+](C)(C)C ?
ALOX12 inh: 4µM*

What do the screens show for `CCN1C(=O)C(O)(CC(=O)c2ccccn2)c2ccccc21` (stereo not given)?
ELG1 DNA repair: 8%; DT40 TDP1 no CPT: 5.2µM*; DT40 TDP1 CPT: 5.8µM*; ALOX12 inh: 0%; RORgamma inh: -3%; VP16 counter: -5%

Results for Cc1nc2ccc(Br)cn2c(=O)c1Cl ?
ELG1 DNA repair: -1%; DT40 TDP1 no CPT: -24%; DT40 TDP1 CPT: -24%; ALOX12 inh: 34%; RORgamma inh: -26%; VP16 counter: 2%

Results for O=C(c1ccsc1)N1CCCC2(C1)Nc1cccnc1NC2=NC1CCCC1 (stereo not given) ?
ALOX12 inh: 10%

How did O=C(Nc1ccccc1)c1cc(C2CCCCN2S(=O)(=O)Cc2cccc(C(F)(F)F)c2)on1 (stereo not given) do in these assays?
DT40 TDP1 no CPT: inconclusive; DT40 TDP1 CPT: 21µM*; ALOX12 inh: 10%

What do the screens show for `COc1ccc2cc3cc(C(=O)NCc4ccccc4OC)oc3nc2c1`?
DT40 TDP1 no CPT: inconclusive; DT40 TDP1 CPT: inconclusive; ALOX12 inh: -11%

Results for O=C(COCc1cc(-c2cccs2)on1)N1CCN(c2ccc(F)cc2)CC1 ?
DT40 TDP1 no CPT: 15µM*; DT40 TDP1 CPT: 18µM*; ALOX12 inh: -18%

How did O=C(O)c1c[nH]c2cc(C(F)(F)F)ccc2c1=O do in these assays?
ELG1 DNA repair: 12%; DT40 TDP1 no CPT: inconclusive; DT40 TDP1 CPT: -10%; RORgamma inh: 11%; VP16 counter: -13%

How did CCOc1cc(C2C(C#N)=C(N)OC(C)=C2C(C)=O)c(Br)c(Br)c1OC(C)C (stereo not given) do in these assays?
ELG1 DNA repair: -29%; DT40 TDP1 no CPT: 4.6µM*; DT40 TDP1 CPT: 4.6µM*; RORgamma inh: inconclusive; VP16 counter: 13µM*

How did COc1ccccc1C(c1nnnn1CCc1ccccc1)N1CCCCCC1 (stereo not given) do in these assays?
ELG1 DNA repair: -13%; DT40 TDP1 no CPT: 23µM*; DT40 TDP1 CPT: inconclusive; ALOX12 inh: 64%; RORgamma inh: -9%; VP16 counter: 1%

Screens from PubChem.
